Among the data in PubChem BioAssay (Tox21) are Potency and activation values, retold here.

Each structure is given as a SMILES string. Several values for one entry are separate records, joined by “and”; a condition that tells them apart may be missing. Identical values can stand only once. Records with an inconclusive call do not appear. Where a call stands in place of a potency, no number is given. Values without a mark were called inactive. Activity calls are given as the source filed them. Calls follow the shape of the dose curve; as a rule, active = well fitted activation curve with a large enough effect in the repeat runs; inconclusive = weak or mixed curves; inactive = no such curve, though single readings can be large or run the other way.
Potency is read from the fitted curve at half-maximal effect.

Sequence of Aryl hydrocarbon receptor (Homo sapiens) (P35869 whole entry, looked up): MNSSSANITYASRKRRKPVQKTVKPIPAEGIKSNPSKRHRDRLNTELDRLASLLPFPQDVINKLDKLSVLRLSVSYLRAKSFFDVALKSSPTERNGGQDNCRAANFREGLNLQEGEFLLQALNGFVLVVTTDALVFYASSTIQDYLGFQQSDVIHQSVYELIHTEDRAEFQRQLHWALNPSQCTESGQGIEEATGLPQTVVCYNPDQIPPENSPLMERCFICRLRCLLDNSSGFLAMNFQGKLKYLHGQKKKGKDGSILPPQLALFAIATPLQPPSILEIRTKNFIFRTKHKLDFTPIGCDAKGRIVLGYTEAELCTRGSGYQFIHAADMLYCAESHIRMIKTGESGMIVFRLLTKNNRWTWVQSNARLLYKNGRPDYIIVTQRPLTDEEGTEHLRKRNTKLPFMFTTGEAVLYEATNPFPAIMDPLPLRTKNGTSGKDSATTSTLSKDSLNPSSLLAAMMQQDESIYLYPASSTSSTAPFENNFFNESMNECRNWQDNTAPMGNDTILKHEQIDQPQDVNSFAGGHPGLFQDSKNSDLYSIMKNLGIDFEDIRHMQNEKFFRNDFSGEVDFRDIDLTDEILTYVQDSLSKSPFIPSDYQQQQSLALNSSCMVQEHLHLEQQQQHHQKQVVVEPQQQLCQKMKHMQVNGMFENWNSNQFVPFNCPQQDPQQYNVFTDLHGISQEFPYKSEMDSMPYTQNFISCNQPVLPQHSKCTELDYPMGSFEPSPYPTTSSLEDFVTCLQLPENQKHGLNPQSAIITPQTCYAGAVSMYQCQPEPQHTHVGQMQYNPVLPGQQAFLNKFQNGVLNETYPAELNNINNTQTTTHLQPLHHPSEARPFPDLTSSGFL

This experiment addresses Aryl hydrocarbon receptor (Homo sapiens) (UniProt P35869). The experiment can be described thus: qHTS assay to identify small molecule that activate the aryl hydrocarbon receptor (AhR) signaling pathway (AID 743085). Also: nearly all actives have a fitted effect of over 15% in size.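 As to activation: HG2L7.5c1 human HepG2 liver cells with stably integrated DRE-driven firefly reporter.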 The note with it: HepG2 AhR-luc (HG2L7.5c1), luciferase, 24 h; series mostly up to 70.3 µM. From the text:
U.S. Tox21 Program National Center for Advancing Translational Sciences [NCATS] NIH Chemical Genomics Center [NCGC] U.S. Environmental Protection Agency [EPA] National Institutes of Environmental Health Sciences [NIEHS] National Toxicology Program [NTP] U.S. Food and Drug Administration [FDA] Tox21 Assay overview: The Aryl hydrocarbon Receptor (AhR), a member of the family of basic helix-loop-helix transcription factors, is crucial to adaptive responses to environmental changes. AhR mediates cellular responses to environmental pollutants such as aromatic hydrocarbons through induction of phase I and II enzymes but also interacts with other nuclear receptor signaling pathways. A cell based HepG2-AhR-luc assay (HG2L7.5c1 cell line, developed by Dr. Michael S. Denison, University of California at Davis, was used to assess the activation of AhR. HepG2 (human hepatocellular carcinoma) cells were stably transfected with an Ah receptor-responsive firefly luciferase reporter gene plasmid containing 20 dioxin responsive elements and luciferase reporter gene. Increased luciferase activity can be used to identify the compounds that induce AhR activation.
Tox21 Assay Protocol Summary: 4000 cells in 5 uL/well were dispensed into white wall/solid bottom 1536-well plates using a Multidrop Combi (Thermo Fisher Scientific Inc., Waltham, MA) dispenser. After the assay plates were incubated at 37C for 5 h, 23 nL of compound or DMSO vehicle was transferred to the assay plates by a pintool station (Kalypsys, San Diego, CA). The plates were incubated at 37C for 24 hr. After 1 ul/well of CellTiter-Fluor reagent (Promega, Madison, WI) was added into the assay plates using a Flying Reagent Dispenser (FRD) (Aurora Discovery, CA), the assay plates were incubated at 37C for 30 min. The fluorescence intensity in the plates was measured using a ViewLux plate reader (PerkinElmer, Shelton, CT), followed by the addition of 4 uL of ONE-Glo Luciferase Assay reagent (Promega) using an FRD (Aurora Discovery). After the assay plates were incubated at room temperature for 30 min, luminescence intensity was measured using a ViewLux plate reader (Perkin Elmer).
As for `O=[N+]([O-])c1cc(Cl)c(Cl)cc1Cl`, the Potency result was “inactive”. Still for that read-out and setting: under `Cc1ccc2c(C)cccc2c1` stands “inactive”. The same measure, in the same setting: under `O=C(O)C(Cl)(Cl)Br` stands “inactive”; under `C[C@H]1O[C@H](OC2[C@@H](O)[C@@H](O)C(O)[C@H](O)[C@H]2O)[C@@H](N)C[C@@H]1N=C(N)C(=O)O` (stereo not given in full), “inactive”; under `COc1cc(CC(C)N)c(OC)cc1Br` (stereo not given), “inactive”. `Clc1ccccc1`: the Potency result is “inactive”. The same measure, in the same setting: in the case of `Clc1ccc2ccccc2c1` it was “inactive”. The same measure, in the same setting: in the case of `CN1CC[C@]23c4c5ccc(O)c4O[C@H]2[C@@H](O)CC[C@H]3[C@H]1C5` it was “inactive”. Same read-out and setting: in the case of `CC(C)OC(=O)Cc1ccccc1` it was “inactive”; in that of `CC(C)(C)c1ccc(CCOc2ncnc3ccccc23)cc1`, “inactive”; in that of `C=C(C)C(=O)OCCCCOC(=O)C(=C)C`, “inactive”. `C=CC(C)(CCC=C(C)C)OC(=O)c1ccccc1N` (stereo not given): the Potency entry was “inactive”.

Consider `CCCBr`, for which the Potency entry was “inactive”. In the case of `OC[P+](CO)(CO)CO`, the Potency result is “inactive”. As for `C[C@H]1[C@@H]2Cc3ccc(O)cc3[C@@]1(C)CCN2C`, the Potency entry was “inactive”. In the case of `COC1=CC(=O)O[C@@H](/C=C/c2ccc3c(c2)OCO3)C1`, the Potency is 414 nM (active).

In the case of `CCCC[P+](CC)(CCCC)CCCC` (tested in a mixture with another compound), the Potency result is “inactive”. `c1ccc2sc(SNC3CCCCC3)nc2c1`: the Potency is 23.7 µM (active) and 34 µM (active) and 30.6 µM (active). For `COP(=O)(OC)OC(Br)C(Cl)(Cl)Br` (stereo not given), the Potency entry is “inactive”. The same measure, in the same setting: under `CCC1(C2=NCCN2)Cc2ccccc2O1` (stereo not given) stands “inactive”.

For the compound `CCCCCCCCCCCCN=C(N)N`, the activation is -0.0242% [at 3.79 µM]. As to `CCC(C)(C)O`, the Potency result is “inactive”. On to `CCOC(=O)NC(O)C(Cl)(Cl)Cl` (stereo not given), for which the Potency entry was “inactive”.

Regarding `O=C(Cc1ccccc1)OCCc1ccccc1`, the Potency entry was “inactive”. For the compound `CC(C)[C@@H](C(=O)O[C@@H](C#N)c1cccc(Oc2ccccc2)c1)c1ccc(Cl)cc1`, the Potency result is “inactive”. Regarding `CC(C)(C)NCC(O)c1ccccc1Cl` (stereo not given), the Potency entry is “inactive”. On to `CCOP(=O)(SC(C)CC)N1CCSC1=O` (stereo not given), for which the Potency result was “inactive”. Take `O=C(O)C(O)C(O)C(=O)O` (stereo not given): the Potency entry is “inactive”.

In the case of `O=CC=O`, the Potency entry is “inactive”. On to `CC(C)c1ccc(OP(=O)(Oc2ccc(C(C)C)cc2)Oc2ccc(C(C)C)cc2)cc1`, for which the Potency entry was “inactive”. Still for that read-out and setting: under `Cc1cccc(C)c1NC1=NCCCS1` stands “inactive”; under `CCC(C)(C)c1ccc(O)c(C(C)(C)CC)c1`, “inactive”.

For the compound `O=C(CCl)CCl`, the Potency result is “inactive”. Regarding `CCc1cnc(C2=NC(C)(C(C)C)C(=O)N2)c(C(=O)O)c1` (stereo not given), the Potency result was “inactive”. Same read-out and setting: under `O=C1CC[C@@]2(O)[C@H]3Cc4ccc(O)c5c4[C@@]2(CCN3CC2CC2)[C@H]1O5` stands “inactive”; under `Clc1ccc(Cl)c(Cl)c1`, “inactive”; under `CC(C)c1ccc(NC(=O)N(C)C)cc1`, 68500 nM (active). On to `CC(C)(C#N)C(C)(C)C#N`, for which the Potency result was “inactive”. In the case of `[Cl-].[Cl-].[Hg+2]`, the Potency entry is “inactive”. On to `CCC[N+](CCC)(CCC)CCC`, for which the Potency entry is “inactive”.
